Hit rate of the full screen: of about 21,000 compounds, fewer than 10 showed an effect of 50% or more. These entries were drawn from the full list. Potency and affinity values are given separately.
What follows are compounds tested on Acinetobacter baumannii. Settings: Concentration 20 uM; ASSAY_TEST Inhibition of Bacterial Growth; detection method Absorption (OD600); MEDIA CAMHB; plate type 384well; NBS; CORNING #3640; time 18 hr.
Compound `O=C(CN1CCOCC1)Nc1ccc2ncnc(Nc3ccc(OCc4cccc(F)c4)c(Cl)c3)c2c1` has an Inhibition of 8.91%. Work on `Cl.O=C(Nc1ccc(N2CCNCC2)nc1)c1oc(-c2ccccc2)nc1C(F)(F)F` yielded an Inhibition of 4.8%.

Source: ChEMBL document CHEMBL4513149, “CO-ADD screening of MMV (CH) - MMV compounds” (2021)
